# Source: paper PMC11006913
# Experiments:
# Experiment in all cases: PBM; 200 nM protein, PBS
# Conditions in all cases: dsDNA, one strand shown
# VAX1 [1] = target: VAX1 (Homo sapiens, UniProt Q5SQQ9 86-172)
# VAX1 [2] = target: VAX1 (Homo sapiens, UniProt Q5SQQ9 86-172, K157R)
# VENTX = target: T1, VENTX (Homo sapiens, UniProt O95231 78-163)
# T1 sequence: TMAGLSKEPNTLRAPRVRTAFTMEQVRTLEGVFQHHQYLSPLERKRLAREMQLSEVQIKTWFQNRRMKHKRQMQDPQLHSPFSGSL
# CRX [3] = target: CRX (Homo sapiens, UniProt O43186 26-111)
# CRX (Homo sapiens, UniProt O43186 26-111), sequence (O43186 26-111): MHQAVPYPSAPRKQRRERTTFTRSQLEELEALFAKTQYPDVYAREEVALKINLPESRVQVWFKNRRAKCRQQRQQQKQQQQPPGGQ
# CRX [4] = target: CRX (Homo sapiens, UniProt O43186 26-111, E42D)
# CRX (Homo sapiens, UniProt O43186 26-111, E42D), sequence (O43186 26-111 E42D): as the sequence (O43186 26-111) above, with E17D counted along it
# HOXA7 = HOXA7 (Homo sapiens, UniProt P31268 116-202, W177C)
# HOXA7, sequence (P31268 116-202 W177C): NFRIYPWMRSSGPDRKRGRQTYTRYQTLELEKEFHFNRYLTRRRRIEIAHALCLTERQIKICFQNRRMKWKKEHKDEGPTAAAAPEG
# CRX [5] = target: CRX (Homo sapiens, UniProt O43186 26-111, R41L)
# CRX (Homo sapiens, UniProt O43186 26-111, R41L), sequence (O43186 26-111 R41L): as the sequence (O43186 26-111) above, with R16L counted along it
# HOXA4 [6] = target: HOXA4 (Homo sapiens, UniProt Q00056 201-287, W262R)
# HOXA4 (Homo sapiens, UniProt Q00056 201-287, W262R), sequence (Q00056 201-287 W262R): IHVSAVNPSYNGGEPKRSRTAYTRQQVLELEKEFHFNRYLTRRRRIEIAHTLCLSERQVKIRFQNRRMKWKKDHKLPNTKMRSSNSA
# HOXA4 [7] = target: HOXA4 (Homo sapiens, UniProt Q00056 201-287, R217L)
# HOXA4 (Homo sapiens, UniProt Q00056 201-287, R217L), sequence (Q00056 201-287 R217L): as the sequence (Q00056 201-287 W262R) above, with R17L, R62W counted along it
# HOXA4 [8] = target: HOXA4 (Homo sapiens, UniProt Q00056 201-287)
# HOXA4 (Homo sapiens, UniProt Q00056 201-287), sequence (Q00056 201-287): as the sequence (Q00056 201-287 W262R) above, with R62W counted along it
# HOXB9 [9] = target: HOXB9 (Homo sapiens, UniProt P17482 171-250, T197M)
# HOXB9 (Homo sapiens, UniProt P17482 171-250, T197M), sequence (P17482 171-250 T197M): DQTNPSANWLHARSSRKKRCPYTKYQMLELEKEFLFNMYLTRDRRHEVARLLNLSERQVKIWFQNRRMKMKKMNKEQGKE
# HOXB9 [10] = target: HOXB9 (Homo sapiens, UniProt P17482 171-250)
# HOXB9 (Homo sapiens, UniProt P17482 171-250), sequence (P17482 171-250): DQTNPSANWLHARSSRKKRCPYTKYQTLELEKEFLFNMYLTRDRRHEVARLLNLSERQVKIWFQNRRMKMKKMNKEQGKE
# HOXB9 [11] = target: HOXB9 (Homo sapiens, UniProt P17482 171-250, R186Q)
# HOXB9 (Homo sapiens, UniProt P17482 171-250, R186Q), sequence (P17482 171-250 R186Q): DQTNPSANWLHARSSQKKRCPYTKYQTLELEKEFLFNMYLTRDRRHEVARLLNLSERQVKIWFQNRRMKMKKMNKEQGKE
# HOXC9 [12] = target: HOXC9 (Homo sapiens, UniProt P31274 178-260, K195R)
# HOXC9 (Homo sapiens, UniProt P31274 178-260, K195R), sequence (P31274 178-260 K195R): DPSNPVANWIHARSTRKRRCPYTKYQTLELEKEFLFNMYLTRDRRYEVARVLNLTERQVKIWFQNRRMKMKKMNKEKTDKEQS
# HOXC9 [13] = target: HOXC9 (Homo sapiens, UniProt P31274 178-260)
# HOXC9 (Homo sapiens, UniProt P31274 178-260), sequence (P31274 178-260): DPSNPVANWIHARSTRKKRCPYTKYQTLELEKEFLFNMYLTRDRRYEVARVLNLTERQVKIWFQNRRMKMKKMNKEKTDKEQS
# HOXC9 [14] = target: HOXC9 (Homo sapiens, UniProt P31274 178-260, R193K)
# HOXC9 (Homo sapiens, UniProt P31274 178-260, R193K), sequence (P31274 178-260 R193K): as the sequence (P31274 178-260) above, with R16K counted along it
# HOXC9 [15] = target: HOXC9 (Homo sapiens, UniProt P31274 178-260, R222W)
# HOXC9 (Homo sapiens, UniProt P31274 178-260, R222W), sequence (P31274 178-260 R222W): as the sequence (P31274 178-260) above, with R45W counted along it
# SIX6 = target: T2, SIX6 (Homo sapiens, UniProt O95475 114-200, H141N)
# T2 sequence: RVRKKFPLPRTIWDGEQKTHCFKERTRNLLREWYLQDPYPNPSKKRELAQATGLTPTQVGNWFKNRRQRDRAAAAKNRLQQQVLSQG
# HOXB6 [16] = target: HOXB6 (Homo sapiens, UniProt P17509 132-218, K202E)
# HOXB6 (Homo sapiens, UniProt P17509 132-218, K202E), sequence (P17509 132-218 K202E): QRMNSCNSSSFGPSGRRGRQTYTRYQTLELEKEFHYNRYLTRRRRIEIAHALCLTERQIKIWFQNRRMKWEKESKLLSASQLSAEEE
# HOXB6 [17] = target: HOXB6 (Homo sapiens, UniProt P17509 132-218)
# HOXB6 (Homo sapiens, UniProt P17509 132-218), sequence (P17509 132-218): as the sequence (P17509 132-218 K202E) above, with E71K counted along it
# VAX1 (Homo sapiens, UniProt Q5SQQ9 86-172), sequence (Q5SQQ9 86-172): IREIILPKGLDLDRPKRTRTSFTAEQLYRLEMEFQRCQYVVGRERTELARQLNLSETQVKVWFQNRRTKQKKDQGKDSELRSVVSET
# VAX1 (Homo sapiens, UniProt Q5SQQ9 86-172, K157R), sequence (Q5SQQ9 86-172 K157R): as the sequence (Q5SQQ9 86-172) above, with K72R counted along it
sequence,measurement,setting,value
CAATTAGA,binding signal,VAX1 [1],"12.6 upbm affinity estimate (log intensity, higher = more binding, comparable within an allelic series)"
same,binding signal,VAX1 [2],"12.3 upbm affinity estimate (log intensity, higher = more binding, comparable within an allelic series)"
AATTAGTG,binding signal,VENTX,"12.3 upbm affinity estimate (log intensity, higher = more binding, comparable within an allelic series)"
same,binding signal,VAX1 [1],"12.8 upbm affinity estimate (log intensity, higher = more binding, comparable within an allelic series)"
same,binding signal,VAX1 [2],"12.8 upbm affinity estimate (log intensity, higher = more binding, comparable within an allelic series)"
ATTAATGC,binding signal,CRX [3],"11.9 upbm affinity estimate (log intensity, higher = more binding, comparable within an allelic series)"
same,binding signal,CRX [4],"11.7 upbm affinity estimate (log intensity, higher = more binding, comparable within an allelic series)"
same,binding signal,HOXA7,"8.84 upbm affinity estimate (log intensity, higher = more binding, comparable within an allelic series)"
same,binding signal,CRX [5],"11 upbm affinity estimate (log intensity, higher = more binding, comparable within an allelic series)"
CCGAGCGG,binding signal,HOXA4 [6],"9.72 upbm affinity estimate (log intensity, higher = more binding, comparable within an allelic series)"
same,binding signal,HOXA4 [7],"9.78 upbm affinity estimate (log intensity, higher = more binding, comparable within an allelic series)"
same,binding signal,HOXA4 [8],"9.77 upbm affinity estimate (log intensity, higher = more binding, comparable within an allelic series)"
CCTTCGAG,binding signal,HOXB9 [9],"8.5 upbm affinity estimate (log intensity, higher = more binding, comparable within an allelic series)"
same,binding signal,HOXB9 [10],"8.46 upbm affinity estimate (log intensity, higher = more binding, comparable within an allelic series)"
same,binding signal,HOXB9 [11],"8.5 upbm affinity estimate (log intensity, higher = more binding, comparable within an allelic series)"
CCAATTAC,binding signal,HOXB9 [10],"10.9 upbm affinity estimate (log intensity, higher = more binding, comparable within an allelic series)"
same,binding signal,HOXB9 [11],"10.6 upbm affinity estimate (log intensity, higher = more binding, comparable within an allelic series)"
CCCAGGCG,binding signal,HOXC9 [12],"9.48 upbm affinity estimate (log intensity, higher = more binding, comparable within an allelic series)"
same,binding signal,HOXC9 [13],"9.7 upbm affinity estimate (log intensity, higher = more binding, comparable within an allelic series)"
same,binding signal,HOXC9 [14],"9.62 upbm affinity estimate (log intensity, higher = more binding, comparable within an allelic series)"
same,binding signal,HOXC9 [15],"9.63 upbm affinity estimate (log intensity, higher = more binding, comparable within an allelic series)"
GGAGCGCA,binding signal,SIX6,"8.88 upbm affinity estimate (log intensity, higher = more binding, comparable within an allelic series)"
GCCAATTA,binding signal,VENTX,"12.5 upbm affinity estimate (log intensity, higher = more binding, comparable within an allelic series)"
same,binding signal,VAX1 [1],"12.8 upbm affinity estimate (log intensity, higher = more binding, comparable within an allelic series)"
same,binding signal,VAX1 [2],"12.6 upbm affinity estimate (log intensity, higher = more binding, comparable within an allelic series)"
CCCAATTA,binding signal,VENTX,"12.4 upbm affinity estimate (log intensity, higher = more binding, comparable within an allelic series)"
same,binding signal,VAX1 [1],"12.7 upbm affinity estimate (log intensity, higher = more binding, comparable within an allelic series)"
same,binding signal,VAX1 [2],"12.6 upbm affinity estimate (log intensity, higher = more binding, comparable within an allelic series)"
AATTAGCC,binding signal,VAX1 [1],"12.7 upbm affinity estimate (log intensity, higher = more binding, comparable within an allelic series)"
same,binding signal,VAX1 [2],"12.1 upbm affinity estimate (log intensity, higher = more binding, comparable within an allelic series)"
CAATTATA,binding signal,HOXB9 [9],"10.1 upbm affinity estimate (log intensity, higher = more binding, comparable within an allelic series)"
same,binding signal,HOXC9 [12],"12.5 upbm affinity estimate (log intensity, higher = more binding, comparable within an allelic series)"
same,binding signal,HOXB6 [16],"10 upbm affinity estimate (log intensity, higher = more binding, comparable within an allelic series)"
same,binding signal,HOXA4 [7],"12 upbm affinity estimate (log intensity, higher = more binding, comparable within an allelic series)"
same,binding signal,HOXA7,"8.95 upbm affinity estimate (log intensity, higher = more binding, comparable within an allelic series)"
same,binding signal,HOXB6 [17],"11.9 upbm affinity estimate (log intensity, higher = more binding, comparable within an allelic series)"
CCAATTAG,binding signal,VENTX,"13.1 upbm affinity estimate (log intensity, higher = more binding, comparable within an allelic series)"
same,binding signal,VAX1 [1],"13.1 upbm affinity estimate (log intensity, higher = more binding, comparable within an allelic series)"
same,binding signal,VAX1 [2],"12.9 upbm affinity estimate (log intensity, higher = more binding, comparable within an allelic series)"
AATTAGCG,binding signal,VENTX,"12.3 upbm affinity estimate (log intensity, higher = more binding, comparable within an allelic series)"
same,binding signal,VAX1 [1],"12.6 upbm affinity estimate (log intensity, higher = more binding, comparable within an allelic series)"
same,binding signal,VAX1 [2],"12.5 upbm affinity estimate (log intensity, higher = more binding, comparable within an allelic series)"
GAGGGGGC,binding signal,CRX [3],"8.07 upbm affinity estimate (log intensity, higher = more binding, comparable within an allelic series)"
same,binding signal,HOXB9 [9],"8.48 upbm affinity estimate (log intensity, higher = more binding, comparable within an allelic series)"
same,binding signal,HOXB9 [10],"8.37 upbm affinity estimate (log intensity, higher = more binding, comparable within an allelic series)"
same,binding signal,CRX [4],"8.05 upbm affinity estimate (log intensity, higher = more binding, comparable within an allelic series)"
same,binding signal,HOXB9 [11],"8.62 upbm affinity estimate (log intensity, higher = more binding, comparable within an allelic series)"
same,binding signal,CRX [5],"8.14 upbm affinity estimate (log intensity, higher = more binding, comparable within an allelic series)"
AATTAACG,binding signal,HOXA4 [7],"12.1 upbm affinity estimate (log intensity, higher = more binding, comparable within an allelic series)"
CAATTACG,binding signal,HOXA4 [6],"10.4 upbm affinity estimate (log intensity, higher = more binding, comparable within an allelic series)"
same,binding signal,HOXA4 [7],"11.6 upbm affinity estimate (log intensity, higher = more binding, comparable within an allelic series)"
same,binding signal,HOXA4 [8],"13.1 upbm affinity estimate (log intensity, higher = more binding, comparable within an allelic series)"
same,binding signal,VAX1 [2],"12.3 upbm affinity estimate (log intensity, higher = more binding, comparable within an allelic series)"
AATTAGTA,binding signal,HOXB6 [16],"9.94 upbm affinity estimate (log intensity, higher = more binding, comparable within an allelic series)"
same,binding signal,HOXB6 [17],"11.3 upbm affinity estimate (log intensity, higher = more binding, comparable within an allelic series)"
CAATTACA,binding signal,HOXB6 [16],"9.87 upbm affinity estimate (log intensity, higher = more binding, comparable within an allelic series)"
same,binding signal,HOXB6 [17],"11.4 upbm affinity estimate (log intensity, higher = more binding, comparable within an allelic series)"
CAATTAGG,binding signal,VENTX,"12.7 upbm affinity estimate (log intensity, higher = more binding, comparable within an allelic series)"
same,binding signal,VAX1 [1],"12.9 upbm affinity estimate (log intensity, higher = more binding, comparable within an allelic series)"
same,binding signal,VAX1 [2],"12.7 upbm affinity estimate (log intensity, higher = more binding, comparable within an allelic series)"
AATTAAAT,binding signal,HOXB9 [9],"10 upbm affinity estimate (log intensity, higher = more binding, comparable within an allelic series)"
same,binding signal,HOXC9 [12],"12.5 upbm affinity estimate (log intensity, higher = more binding, comparable within an allelic series)"
same,binding signal,HOXB9 [10],"11.8 upbm affinity estimate (log intensity, higher = more binding, comparable within an allelic series)"
same,binding signal,HOXC9 [13],"12.5 upbm affinity estimate (log intensity, higher = more binding, comparable within an allelic series)"
same,binding signal,HOXC9 [14],"12.6 upbm affinity estimate (log intensity, higher = more binding, comparable within an allelic series)"
same,binding signal,HOXB9 [11],"11.5 upbm affinity estimate (log intensity, higher = more binding, comparable within an allelic series)"
same,binding signal,HOXC9 [15],"11.2 upbm affinity estimate (log intensity, higher = more binding, comparable within an allelic series)"
CGCGTAGC,binding signal,SIX6,"9.02 upbm affinity estimate (log intensity, higher = more binding, comparable within an allelic series)"
CGGGCCCG,binding signal,HOXA7,"8.26 upbm affinity estimate (log intensity, higher = more binding, comparable within an allelic series)"
CCGTAGGC,binding signal,HOXC9 [12],"9.73 upbm affinity estimate (log intensity, higher = more binding, comparable within an allelic series)"
same,binding signal,HOXC9 [13],"9.68 upbm affinity estimate (log intensity, higher = more binding, comparable within an allelic series)"
same,binding signal,HOXC9 [14],"9.78 upbm affinity estimate (log intensity, higher = more binding, comparable within an allelic series)"
same,binding signal,HOXC9 [15],"9.77 upbm affinity estimate (log intensity, higher = more binding, comparable within an allelic series)"
same,binding signal,HOXA7,"8.4 upbm affinity estimate (log intensity, higher = more binding, comparable within an allelic series)"
GCCAGCGA,binding signal,VENTX,"8.16 upbm affinity estimate (log intensity, higher = more binding, comparable within an allelic series)"
GCCCCCCA,binding signal,HOXA4 [6],"9.56 upbm affinity estimate (log intensity, higher = more binding, comparable within an allelic series)"
same,binding signal,HOXB6 [16],"8.7 upbm affinity estimate (log intensity, higher = more binding, comparable within an allelic series)"
same,binding signal,HOXA4 [7],"9.68 upbm affinity estimate (log intensity, higher = more binding, comparable within an allelic series)"
same,binding signal,HOXA4 [8],"9.71 upbm affinity estimate (log intensity, higher = more binding, comparable within an allelic series)"
same,binding signal,HOXB6 [17],"8.91 upbm affinity estimate (log intensity, higher = more binding, comparable within an allelic series)"
CCAGCGCA,binding signal,HOXC9 [12],"9.45 upbm affinity estimate (log intensity, higher = more binding, comparable within an allelic series)"
same,binding signal,HOXC9 [13],"9.65 upbm affinity estimate (log intensity, higher = more binding, comparable within an allelic series)"
same,binding signal,HOXC9 [14],"9.5 upbm affinity estimate (log intensity, higher = more binding, comparable within an allelic series)"
same,binding signal,VAX1 [1],"7.28 upbm affinity estimate (log intensity, higher = more binding, comparable within an allelic series)"
same,binding signal,HOXC9 [15],"9.6 upbm affinity estimate (log intensity, higher = more binding, comparable within an allelic series)"
same,binding signal,VAX1 [2],"7.39 upbm affinity estimate (log intensity, higher = more binding, comparable within an allelic series)"
CCCGGCTC,binding signal,HOXC9 [12],"9.4 upbm affinity estimate (log intensity, higher = more binding, comparable within an allelic series)"
same,binding signal,HOXC9 [13],"9.46 upbm affinity estimate (log intensity, higher = more binding, comparable within an allelic series)"
same,binding signal,HOXC9 [14],"9.4 upbm affinity estimate (log intensity, higher = more binding, comparable within an allelic series)"
same,binding signal,HOXC9 [15],"9.63 upbm affinity estimate (log intensity, higher = more binding, comparable within an allelic series)"
CAGCCAGG,binding signal,HOXC9 [12],"9.53 upbm affinity estimate (log intensity, higher = more binding, comparable within an allelic series)"
same,binding signal,VENTX,"8.23 upbm affinity estimate (log intensity, higher = more binding, comparable within an allelic series)"
same,binding signal,SIX6,"9.06 upbm affinity estimate (log intensity, higher = more binding, comparable within an allelic series)"
same,binding signal,HOXC9 [13],"9.58 upbm affinity estimate (log intensity, higher = more binding, comparable within an allelic series)"
same,binding signal,HOXC9 [14],"9.41 upbm affinity estimate (log intensity, higher = more binding, comparable within an allelic series)"
same,binding signal,HOXC9 [15],"9.62 upbm affinity estimate (log intensity, higher = more binding, comparable within an allelic series)"
CAGGCGCC,binding signal,SIX6,"8.85 upbm affinity estimate (log intensity, higher = more binding, comparable within an allelic series)"
